A selection: hits, their analogues and other compounds. The true share with any hit is near 6.2%.
Lassa entry inh: qHTS for Inhibitors of binding or entry into cells for Lassa Virus. Potency, µM (titrated, usually from 37.9 µM), usual class: inhibitors. 300,000 compounds, 1.2% hits. Lassa virus pseudotype entry inhibition, cell reporter; calls by dose curve; tested in HEK293 cells; note: nearly all actives have a fitted effect of over 50% in size
MARV entry inh: qHTS for inhibitors of binding or entry into cells for Marburg Virus; Potency, µM (top dose mostly 37.8 µM), hits mostly inhibitors; Marburg virus pseudotyped entry inhibition, cell reporter; 300,000 compounds, 1.8% hits; calls by dose curve; tested in HEK293 cells
FMDV inh: High Throughput Screening for Foot and Mouth Disease Virus Antivirals | FMDV antiviral cell-based qHTS | Potency, µM (series often up to 57.9 µM), hits mostly inhibitors | 410,000 compounds, 1.2% hits; calls by dose curve; tested in HEK293T cells; note: read-out not given here; nearly all actives have a fitted effect of over 45% in size
HCMV antiviral: qHTS Assay for inhibitors of the human cytomegalovirus (HCMV); 410,000 compounds, 4.5% hits; HFF cells, HCMV-luciferase reporter, 72 h; hits give low values; AID 1259415, 2018; activity change, negative = inhibition, % at 57.5 µM; in the data active = activity change below about -60%; inconclusive = no clear call, values can overlap the other calls; inactive = above about -39%
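Cell-based, HFFs, 1000 cells/well, 16 h 37C; cpds in DMSO + HCMV-luc, MOI 1 PFU/cell; 72 h 37C; OneGlo luminescence after 5 min RT; norm. to buffer vs Salinomycin 10uM.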
Each line names hits and unclear results; the compound was inactive in the other large screens.

Cc1nnc(N/N=C/c2cc(C)n(-c3ccc(F)cc3)c2C)n1N	Lassa entry inh 7.08µM, MARV entry inh 14.6µM
O=C(Nc1ccc2c(c1)OCO2)N[C@H]1CC[C@@]23CCCN2C(=O)CCC[C@H]3C1Cc1ccccc1 (stereo partly specified)	none (no result: Lassa entry inh, MARV entry inh, FMDV inh)
O=C(NC(=S)Nc1ccccc1[N+](=O)[O-])c1ccccc1	MARV entry inh inconclusive
O=S(=O)(CCN1CCOCC1)c1ccc(Oc2ccc(S(=O)(=O)CCN3CCOCC3)cc2)cc1	MARV entry inh inconclusive, FMDV inh inconclusive, HCMV antiviral -65.3
CS(=O)(=O)N1CCC2(CCN(C(=O)Nc3cccc(C#N)c3)CC2)CC1	none (no result: Lassa entry inh, MARV entry inh, HCMV antiviral)
Nc1nc2c(C(=O)N3CCCC3)nnn2c2ccccc12	none (no result: Lassa entry inh, MARV entry inh, FMDV inh)
CCN(CC)S(=O)(=O)c1ccc(C)c(NC(=S)N2CCN(c3ccccn3)CC2)c1	Lassa entry inh 10µM, MARV entry inh inconclusive
Cc1ccc(S(=O)(=O)NCCC(=O)N2CCN(Cc3ccccc3)CC2)cc1	none (no result: FMDV inh)
O=C(Nc1nc2ccccc2[nH]1)c1ccc(OC(F)F)cc1	Lassa entry inh inconclusive, MARV entry inh inconclusive, FMDV inh 12.6µM
Cc1ccc2c(c1)N(C(=O)CCC(=O)N1CCN(c3ccccc3)CC1)CCO2	none (no result: Lassa entry inh, MARV entry inh)
CCCCn1c(NC(=O)CC)c(C#N)c2nc3ccccc3nc21	none
Cc1cccc(N2CCN(C(=O)CCCSc3nc4ccccc4[nH]3)CC2)c1C	MARV entry inh inconclusive, FMDV inh 35µM, HCMV antiviral inconclusive
Cn1cc([N+](=O)[O-])c(C(=O)Nc2sc3c(c2C#N)CCC3)n1	HCMV antiviral -101.2 (no result: Lassa entry inh, MARV entry inh)
O=C(CCc1ccccc1)N1CCc2c([nH]c3ccccc23)C1c1ccc(Cl)cc1 (stereo unspecified)	Lassa entry inh inconclusive, HCMV antiviral -68 (no result: MARV entry inh)
O=C(CCCSc1nc2ccccc2[nH]1)N1CCN(c2ccccc2)CC1	MARV entry inh inconclusive, FMDV inh inconclusive
O=C(c1ccc(COc2ccc(F)cc2)o1)n1cc(Br)cn1	none
Cc1ccc(N(C)S(=O)(=O)c2cccc(C(=O)Nc3ccc(N4CCOCC4)cc3)c2)cc1	FMDV inh 25µM, HCMV antiviral inconclusive (no result: Lassa entry inh, MARV entry inh)
CC(C)=CCCC1(C)C=Cc2c(c(C)cc3c2[nH]c2cc(O)ccc23)O1 (stereo unspecified)	HCMV antiviral -104 (no result: Lassa entry inh, MARV entry inh)
COc1ccc(CN(C)Cc2nc(Cc3cccc(F)c3)no2)c2cccnc12	Lassa entry inh inconclusive, MARV entry inh inconclusive, FMDV inh 10µM, HCMV antiviral -82.2
O=C(NCc1ccc2c(c1)OCO2)c1c[nH]c2ccc(S(=O)(=O)N3CCOCC3)cc2c1=O	Lassa entry inh 0.517µM
COc1ccccc1Nc1c2c(nc3ccc(NC(=O)c4ccccc4F)cc13)CCCC2	Lassa entry inh inconclusive, MARV entry inh 3.2µM, FMDV inh inconclusive, HCMV antiviral -100
COc1ccc(Br)cc1CN(C)CC(=O)Nc1c(Cl)cccc1Cl	HCMV antiviral -61
CC(Nc1nc(-c2ccc(F)cc2)cs1)c1nc2cc(Cl)c(N3CCCCC3)cc2n1CCOCCO (stereo unspecified)	FMDV inh inconclusive (no result: Lassa entry inh, MARV entry inh)
O=C(CCl)Nc1cccn2ncnc12	Lassa entry inh inconclusive, MARV entry inh inconclusive, HCMV antiviral -60.3
CCOC(=O)c1c(CSc2ccccc2)n(C)c2cc(Br)c(OCC(O)CNC(CO)(CO)CO)cc12 (stereo unspecified)	Lassa entry inh inconclusive, MARV entry inh inconclusive, HCMV antiviral -62.8
CCC(C)n1ncn(-c2ccc(N3CCN(c4ccc(OCC5COC(Cn6cncn6)(c6ccc(Cl)cc6Cl)O5)cc4)CC3)cc2)c1=O (stereo unspecified)	FMDV inh inconclusive, HCMV antiviral -66 (no result: Lassa entry inh, MARV entry inh)
COc1ccc(-n2cc(CN(C)C3CCOCC3)c(-c3cccc(F)c3)n2)cc1	Lassa entry inh inconclusive, MARV entry inh inconclusive
Cc1ccc(C(=O)Nc2cccc3[nH]c(C(F)(F)F)nc23)cc1	Lassa entry inh inconclusive, MARV entry inh inconclusive, HCMV antiviral -95.8
CC(Sc1nnc(C(C)Oc2ccc(F)cc2)o1)C(=O)NCc1ccc2c(c1)OCO2 (stereo unspecified)	none (no result: Lassa entry inh, MARV entry inh)
CCc1ccccc1NC(=S)N1CCN(c2ccccn2)CC1	Lassa entry inh inconclusive, FMDV inh inconclusive, HCMV antiviral -102
O=C(CSCc1ccc(F)cc1)N1CCc2c([nH]c3ccccc23)C1c1ccc(F)cc1 (stereo unspecified)	Lassa entry inh inconclusive (no result: MARV entry inh)
CC(C)c1c(C(=O)NCCN2CCOCC2)cnn1-c1nccc(-c2cccs2)n1	none (no result: Lassa entry inh, MARV entry inh, HCMV antiviral)
COc1ccc(Nc2c3c(nc4ccc(NC(=O)c5ccc(F)cc5)cc24)CCCC3)cc1OC	MARV entry inh inconclusive
Cc1ccc(NC(=O)Cn2c(=O)n(-c3ccc(C)cc3)c(=O)c3ccc(C(=O)NCc4ccccc4Cl)cc32)cc1	Lassa entry inh inconclusive, HCMV antiviral -60
Cc1ccc(CNC(=O)c2c[nH]c3ccc(S(=O)(=O)N4CCOCC4)cc3c2=O)cc1	Lassa entry inh inconclusive (no result: MARV entry inh)
O=CNc1ccc2c(c1)Cc1cc([N+](=O)[O-])ccc1-2	MARV entry inh inconclusive
OCC(O)C(O)C(O)CO (stereo unspecified)	none (no result: Lassa entry inh, MARV entry inh, HCMV antiviral)
Cn1cc(Br)c(C(=O)Nc2sc3c(c2C#N)CCC3)n1	none
Cc1onc(-c2ccccc2)c1C(=O)Nc1ccc(OC(C)C)cc1	FMDV inh 0.708µM (no result: Lassa entry inh, MARV entry inh)
Cc1ccc(NC(=S)N2CCN(Cc3ccc4c(c3)OCO4)CC2)c(C)c1	HCMV antiviral inconclusive
COc1ccc(-n2cc(CNCC3CCOCC3)c(-c3cccc(F)c3)n2)cc1	HCMV antiviral -88.8 (no result: Lassa entry inh, MARV entry inh)
Cc1ccc(NC(=O)CCC(=O)N2Cc3ccccc3Oc3ncccc32)cc1Cl	none (no result: MARV entry inh)
CCOC(=O)c1c(C)[nH]c(C(=O)Nc2ccc(NC(C)=O)cc2)c1C	MARV entry inh inconclusive, HCMV antiviral -65
Cc1ccc(Cl)c2sc(N3CCN(C(=O)C4CC4)CC3)nc12	none (no result: MARV entry inh)
CN(c1ccccc1)S(=O)(=O)c1cccc(C(=O)Nc2ccc(N3CCOCC3)cc2)c1	MARV entry inh inconclusive, FMDV inh inconclusive
c1ccc(-n2nnnc2CN2CCOCC2)cc1	HCMV antiviral -68 (no result: Lassa entry inh, MARV entry inh)
COc1cccc(N2C(=O)NC(=O)/C(=C/c3ccc4c5c(cccc35)CC4)C2=O)c1	HCMV antiviral -100.8 (no result: Lassa entry inh, MARV entry inh, FMDV inh)
O=C(CCCn1c(=O)c2ccccc2n(CC(=O)Nc2ccc(F)cc2F)c1=O)NCc1ccccc1Cl	none
Cc1nnc(N/N=C/c2ccccc2O)n1N	Lassa entry inh inconclusive, MARV entry inh inconclusive, HCMV antiviral -103.7
CCc1ccc(NC2=CC(=O)C(=O)c3ccccc32)cc1	Lassa entry inh inconclusive, MARV entry inh inconclusive
O=C(CCNS(=O)(=O)c1ccccc1C(F)(F)F)N1CCN(C(c2ccccc2)c2ccccc2)CC1	Lassa entry inh inconclusive, MARV entry inh 7.1µM, FMDV inh inconclusive
COc1ccc(-n2cc(CNCC3CC(=O)N(C4CC4)C3)c(-c3ccccc3Cl)n2)cc1 (stereo unspecified)	Lassa entry inh inconclusive, MARV entry inh 11.2µM
Cc1cc(C)c(NC(=O)c2cc(C)nc3c2c(C)nn3-c2cccc(F)c2)c(C)c1	Lassa entry inh inconclusive (no result: MARV entry inh)
O=C(COc1ccc(S(=O)(=O)N2CCOCC2)cc1)N1CCCCCC1	HCMV antiviral -84.8

High-throughput results as filed in PubChem BioAssay.
